Molecules are shown by their SMILES.

The values below come from ChEMBL document CHEMBL3988442, “University of Dundee, Small-Polar-MMV Screening Library” (2021).

The experiment addresses AMP-activated protein kinase, AMPK (Homo sapiens) (UniProt P54646+O43741+P54619+Q9UGJ0+Q9Y478+Q13131+Q9UGI9). Put plainly: AMP-dependent Kinase enzyme assay. An in vitro enzyme assay that detects ADP turnover that is directly proportional to AMPK activity. This uses naive AMPK that is activated during the assay with MK-8722. As to conditions: 30 µM. Type of experiment: functional. More on the design: scale not given: direction of the effect not stated beside the values.
Regarding `COCCC(=O)N(CCC#N)c1ccc(C)c(C)c1`, the Percent Effect was -6.74%.

Consider `O=C(NCc1nnc2n1CCC2)c1ccc(Br)s1`, for which the Percent Effect is -4.78%.

For `O=S(=O)(c1cn[nH]c1)N1CCCC(O)(CN2CCOCC2)CC1` (stereo not given), the Percent Effect came out at 13.3%.

Regarding `CCC(C(=O)NCCc1nc(C)cc(C(F)(F)F)n1)n1cccn1` (stereo not given), the Percent Effect is -8.03%. Under `CC(=O)NCc1ccc(C(=O)N2CCCc3c(F)ccc(C)c32)o1` stands 0.928%; under `COc1ccc2c(c1)CCCN(CC(=O)NCC1CCCO1)C2` (stereo not given), -4.46%.

Consider `CN(CC(=O)NCC1CCCCC1)S(=O)(=O)c1cccnc1`, for which the Percent Effect is -4.46%. Turning to `CS(=O)(=O)NC(=O)c1ccn(-c2ccccc2Cl)n1`, the Percent Effect was 9.09%.

On to `CN(Cc1ccccc1)c1cnn(CC2COCCO2)c(=O)c1` (stereo not given), for which the Percent Effect amounted to 10.8%. Under `CN(C)c1nc2c(c(=O)[nH]1)Cc1ccccc1OC2` stands 2.09%; under `CCN(C(=O)CN1CCCN(c2nc(C)ns2)CC1)C1CC1`, 5.97%.

On to `COc1ccc(N2CCN(Cc3nc(CSC)no3)C(C)C2=O)cc1` (stereo not given), for which the Percent Effect stood at 4.28%.

With `O=C(CNC1(CCO)CCOCC1)Nc1ccc(F)cc1F`, the Percent Effect was -0.128%. Regarding `CO[C@H]1C[C@@H](O)C12CCN(C(=O)NCc1ccco1)CC2`, the Percent Effect is -2.57%. To `Cc1noc(C)c1CC(=O)N[C@@H]1CC[C@@H](Oc2ccccc2)[C@@H]1O` belongs 5.13%; to `Cc1c(C(=O)N2CCC3(CCCNC3=O)C2)sc2nc[nH]c(=O)c12` (stereo not given), 13.6%; to `COc1ccccc1CNC(=O)C(C)N1CC(n2cc(C)cn2)C1` (stereo not given), 3.01%.

In the case of `CCNC(=O)c1ccc(NC2CCOC3(CCCCC3)C2)nn1` (stereo not given), the Percent Effect is 3.88%. To `CN(C)CC1(O)CCCN(C(=O)Cn2nc3ccccc3n2)CC1` (stereo not given) belongs -12.7%. Under `CC(=O)N1CCC(NC(=O)CN2CCCc3c(F)ccc(C)c32)CC1` stands 3.84%; under `O=C(NCc1ccc(-n2cncn2)nc1)c1cc[nH]n1`, 2.82%.

Turning to `COc1cccc(CC2CCCN2Cc2nccn2C)c1` (stereo not given), the Percent Effect is -2.19%. With `CCC(C)(CC(=O)OC)NCc1noc(C)n1` (stereo not given), the Percent Effect is 1.21%. Regarding `O=C(CC1CCCC1)NCCS(=O)(=O)N1CCN(c2ccccc2)CC1`, the Percent Effect is -7.22%. Under `Cc1ccccc1C(=O)NCC(=O)NCc1ccccn1` stands 17.3%. To `COCc1ccccc1NC(=O)c1ccoc1` belongs -4.58%. On to `OCCc1ncnn1Cc1cccc(Cl)c1`, for which the Percent Effect came to 32.2%. As to `O=C(CCc1nc(-c2ccsc2)no1)NCC1CCN(C2CC2)C1` (stereo not given), the Percent Effect was 1.07%. As for `Cc1nc(N(C)C)ncc1C(=O)N(Cc1ccncc1)CC1CCCO1` (stereo not given), the Percent Effect was -6.01%. As for `Cn1ccc(N2CCCC(NC(=O)c3ccsc3)C2=O)n1` (stereo not given), the Percent Effect is -4.2%.

As to `CN1CC2(CCCN(C(=O)Cc3cccc(O)c3)C2)OC1=O` (stereo not given), the Percent Effect was 8.24%. Under `CN(CCCC1CCCO1)C(=O)c1cccc(C#N)c1` (stereo not given) stands 10.9%; under `CCN(CCCNC(=O)Nc1ccccc1C(C)C)S(C)(=O)=O`, 11%; under `CCNC(=O)c1ccc(NC(=O)N(C)Cc2cc(C)on2)cc1`, 16.8%. Under `Cc1cc(C(=O)N2C[C@@H](CN(C)CCN(C)C)[C@@H](CO)C2)nc(C)n1` stands -14.8%; under `CC(C)c1nnc2n1CCN(Cc1cc(Cl)c3c(c1)OCCO3)C2`, 11.8%. Under `N#Cc1ccc(Cl)cc1NCC1CC1` stands 5.1%; under `Cn1cccc1C(=O)N1CC[C@@]2(O)CCN(S(C)(=O)=O)C[C@H]2C1`, 4.08%; under `Cc1[nH]c2c(F)cccc2c1CC(=O)NC1CCCCNC1=O` (stereo not given), 10.4%.

On to `NS(=O)(=O)c1ccc(N2CCN(CCCc3cn[nH]c3)CC2)cc1`, for which the Percent Effect was -5.73%.
